Assay [1] concerns the target Cytochrome P450 3A4 (Homo sapiens) (UniProt P08684). As to the kind of experiment: qHTS Assay for Inhibitors and Substrates of Cytochrome P450 3A4 (AID 884). Also: % is scaled to controls: 0 for no effect and ±100 for the full control effect; nearly all actives have a fitted effect of over 50% in size. In outline:
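20 nM human CYP3A4 with 25 uM Luciferin-PPXE (at KM) in 200 mM KPO4, preincubated 10 min with compound; NADPH regeneration started a 60 min RT reaction. Luciferin detected by luminescence, normalized to 57 uM ketoconazole as full inhibition.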

A short description of assay [2]: qHTS Assay for Lipid Storage Modulators (AID 1519; calls by dose curve; as to activity change, negative = inhibition: % is scaled to controls: 0 for no effect and ±100 for the full control effect). Particulars: Drosophila S3 cells, BODIPY lipid droplet/cell ratio, laser cytometry, cells loaded with oleic acid; for activity change, negative = inhibition: at 57.5 µM (top of the series). In a few lines: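 Cells seeded at 5,000 per well were treated with compounds over a concentration series and loaded with oleic acid (400 uM, as added). Lipid droplet fluorescence (488 nm excitation, 500-530 nm channel) was read by laser-scanning cytometry and normalized to 20 uM Triacsin C.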
(Quantitative high-throughput screening tests each substance at several concentrations.)

Assay [3] has as its target DNA dC->dU-editing enzyme APOBEC-3G (Homo sapiens) (UniProt Q9HC16). As to the kind of experiment: qHTS for inhibitors of Vif-A3G interactions: Validation (AID 588379). Also: 0% is about no effect. In outline:
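HeLa cells stably expressing Vif and A3G-eYFP, 700 cells/well, incubated overnight at 37 deg C, then exposed to compound overnight at 37 deg C. Inhibition of Vif-mediated degradation read as increased yellow fluorescence (Ex 488/Em 500-530) by laser-scanning cytometry.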

Assay [4] in a line: Confirmation and Secondary Assay for Modulators of Hemoglobin Beta Chain Splicing at IVS2 654 locus (AID 910).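 Also: per-well total GFP intensity by laser scanning cytometry after 2-day treatment; % of control where 0% means no effect.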 In outline: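 HeLa cells stably carrying EGFP interrupted by mutant beta-globin IVS2-654 intron (CMV-driven) were treated with compound for 2 days at 37C; corrected splicing was scored as total peak GFP intensity per well (488 nm excitation, 500-520 nm emission).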
A short description of assay [5]: Confirmation and Secondary Assay for Modulators of Hemoglobin Beta Chain Splicing at IVS2 705 locus (AID 930).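 Also: HeLa cells stably expressing the EGFP-705 splicing reporter; GFP fluorescence per well restored by corrected splicing of the IVS2-705 intron in EGFP; % of control where 0% means no effect.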 In a few lines: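 Fluorescence gain (488 nm laser, 500-520 nm PMT) reflects restored correct splicing of a mutant IVS2-705 intron inside EGFP in stably transfected HeLa cells after 2-day compound treatment.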
In assay [6] the target is Ubiquitin carboxyl-terminal hydrolase 1 (Homo sapiens) (UniProt O94782). As to the kind of experiment: Inhibitors of USP1/UAF1: Pilot qHTS (AID 504865).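 Also: rhodamine fluorescence freed from ubiquitin-rhodamine substrate followed over time; top concentration of the series differs between compounds; % is scaled to controls: 0 for no effect and ±100 for the full control effect; nearly all actives have a fitted effect of over 35% in size.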 In outline:
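USP1/UAF1 complex at 1 nM preincubated 15 min at room temperature with compound, then Ub-Rho substrate added at 150 nM final. Fluorescence (480/540 nm) read kinetically in 50 mM HEPES pH 7.8, 0.5 mM EDTA, 1 mM TCEP, 0.1 mg/ml BSA, 0.01% Tween-20.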

For assay [7], the target named is Mitogen-activated protein kinase 10 (Mus musculus) (UniProt Q61831). As to the kind of experiment: JNK3 AlphaScreen Assay (AID 530; active = well fitted curve in either direction with a large enough effect, not every such curve was filed as active;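 also: kinase came from lysate of stimulated human HepG2 cells; signal reports phosphorylation of biotinylated GST-cJun 1-79 at Ser73 with 10 µM ATP; % is scaled to controls: 0 for no effect and ±100 for the full control effect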). In outline: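 JNK3 came from HepG2 lysates pre-activated with IL-1beta and TNF-alpha and phosphorylated biotinylated GST-cJun (1-79) at 10 uM ATP, pH 7.6, room temperature. Compounds were titrated. AlphaScreen signal used anti-phospho-cJun (Ser73) antibody.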
(In general: Alpha assays give light when donor and acceptor beads are brought close together.)

Assay [8] has as its target 3',5'-cyclic-AMP phosphodiesterase 4B (Homo sapiens) (UniProt Q07343). Kind of assay: qHTS Assay for Inhibitors of PDE-IV (AID 607; active = well fitted activation curve with a large enough effect in the main read-out, with a control signal flat, not every such curve was filed as active; also: % of control where 0% means no effect). In a few lines: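 HEK293 ACTOne cells with CNG channel (1000/well), endogenous PDE4; membrane potential dye, compounds up to 22.9 uM final. Fluorescence Ex 535/Em 590; RO 20-1724 (100 uM final) as reference.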
Assay [9] has as its target Cytochrome P450 2C9 (Homo sapiens) (UniProt P11712). As to the kind of experiment: qHTS Assay for Inhibitors and Substrates of Cytochrome P450 2C9 (AID 883). Also: % is scaled to controls: 0 for no effect and ±100 for the full control effect; nearly all actives have a fitted effect of over 60% in size. In outline:
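A luminogenic readout tracked human CYP2C9 (10nM) converting deoxyluciferin (100uM, at KM) in 25mM KPO4 during 60 min at 37C with regenerated NADPH. Values normalized to 57uM sulphaphenazole as complete inhibition.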

Assay [10] concerns the target Cytochrome P450 2D6 (Homo sapiens) (UniProt P10635). Kind of assay: qHTS Assay for Inhibitors and Substrates of Cytochrome P450 2D6 (AID 891).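 Also: luciferin methyl ether substrate demethylated by CYP2D6 with NADPH regeneration; % is scaled to controls: 0 for no effect and ±100 for the full control effect; nearly all actives have a fitted effect of over 60% in size.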 In outline:
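Human CYP2D6 (5 nM) with 30 uM Luciferin-ME EGE (at Km) in 100 mM KPO4, compound preincubated 10 min, then NADPH regeneration system for 60 min at room temperature. Luciferin read by luminescence; normalized to 1.43 uM quinidine.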

Assay [11] concerns the target Cytochrome P450 2C19 (Homo sapiens) (UniProt P33261). As to the kind of experiment: qHTS Assay for Inhibitors and Substrates of Cytochrome P450 2C19 (AID 899). Also: % is scaled to controls: 0 for no effect and ±100 for the full control effect; nearly all actives have a fitted effect of over 60% in size. In outline:
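NADPH-dependent conversion of Luciferin-H EGE (10uM, at KM) by 5nM enzyme in 50mM KPO4, 60 min at 37C following 10 min compound preincubation. Stopped with luciferin detection buffer; luminescence read after 20 min.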

Where [12] appears, read: measured here: cell count channel max response.
[13] abbreviates: measured here: lipid channel max response.

Each structure is given as a SMILES string. Results filed as inconclusive are left out. The source made the active and inactive calls. Unless noted, calls follow the shape of the dose curve; as a rule, active = well fitted curve in the direction sought with a large enough effect; inconclusive = small, poorly fitted or top-dose-only effect, or another doubt; inactive = no such curve, though single readings can be large; an effect the other way counts as inactive or inconclusive.

Sequence of DNA dC->dU-editing enzyme APOBEC-3G (Homo sapiens) (Q9HC16 whole entry, looked up): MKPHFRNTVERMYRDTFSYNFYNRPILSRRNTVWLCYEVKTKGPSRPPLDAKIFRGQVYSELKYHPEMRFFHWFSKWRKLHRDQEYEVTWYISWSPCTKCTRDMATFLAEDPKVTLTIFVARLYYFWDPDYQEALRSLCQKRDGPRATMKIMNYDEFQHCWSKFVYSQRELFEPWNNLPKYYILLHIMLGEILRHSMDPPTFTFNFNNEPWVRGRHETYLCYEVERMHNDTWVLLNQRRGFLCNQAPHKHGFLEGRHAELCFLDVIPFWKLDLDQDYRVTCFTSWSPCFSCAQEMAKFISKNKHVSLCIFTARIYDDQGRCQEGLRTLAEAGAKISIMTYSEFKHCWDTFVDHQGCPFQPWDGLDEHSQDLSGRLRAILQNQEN
Sequence of Cytochrome P450 3A4 (Homo sapiens) (P08684 whole entry, looked up): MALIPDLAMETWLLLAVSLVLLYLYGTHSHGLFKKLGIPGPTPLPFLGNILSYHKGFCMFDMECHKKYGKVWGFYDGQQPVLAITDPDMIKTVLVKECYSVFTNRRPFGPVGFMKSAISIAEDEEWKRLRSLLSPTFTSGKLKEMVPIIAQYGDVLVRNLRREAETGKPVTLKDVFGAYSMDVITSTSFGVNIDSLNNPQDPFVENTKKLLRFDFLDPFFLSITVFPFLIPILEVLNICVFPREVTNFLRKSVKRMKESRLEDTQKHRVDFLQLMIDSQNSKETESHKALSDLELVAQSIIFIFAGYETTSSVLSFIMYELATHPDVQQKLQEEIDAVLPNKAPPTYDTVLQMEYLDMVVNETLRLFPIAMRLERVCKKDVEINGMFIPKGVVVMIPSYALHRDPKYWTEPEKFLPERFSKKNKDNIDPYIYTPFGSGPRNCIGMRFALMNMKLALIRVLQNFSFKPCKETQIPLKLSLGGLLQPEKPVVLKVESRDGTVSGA
Sequence of Ubiquitin carboxyl-terminal hydrolase 1 (Homo sapiens) (O94782 whole entry, looked up): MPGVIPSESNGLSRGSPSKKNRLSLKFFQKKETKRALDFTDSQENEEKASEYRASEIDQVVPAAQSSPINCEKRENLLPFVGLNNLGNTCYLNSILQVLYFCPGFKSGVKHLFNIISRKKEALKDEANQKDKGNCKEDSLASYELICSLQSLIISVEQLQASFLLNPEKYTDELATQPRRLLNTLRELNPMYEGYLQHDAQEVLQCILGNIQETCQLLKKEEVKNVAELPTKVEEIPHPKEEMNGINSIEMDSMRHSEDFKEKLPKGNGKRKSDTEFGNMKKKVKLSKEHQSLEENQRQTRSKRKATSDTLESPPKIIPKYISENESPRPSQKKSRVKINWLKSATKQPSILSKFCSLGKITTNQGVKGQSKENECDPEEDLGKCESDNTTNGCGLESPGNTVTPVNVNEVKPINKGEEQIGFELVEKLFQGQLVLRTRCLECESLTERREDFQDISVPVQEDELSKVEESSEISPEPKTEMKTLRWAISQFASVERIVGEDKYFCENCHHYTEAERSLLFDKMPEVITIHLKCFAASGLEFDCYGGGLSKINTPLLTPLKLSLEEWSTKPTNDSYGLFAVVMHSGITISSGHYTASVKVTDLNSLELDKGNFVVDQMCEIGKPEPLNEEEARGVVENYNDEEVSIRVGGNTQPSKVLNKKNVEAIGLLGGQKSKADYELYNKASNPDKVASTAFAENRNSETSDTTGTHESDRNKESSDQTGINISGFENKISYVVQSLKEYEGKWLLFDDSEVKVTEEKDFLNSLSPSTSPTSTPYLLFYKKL
Sequence of Cytochrome P450 2D6 (Homo sapiens) (P10635 whole entry, looked up): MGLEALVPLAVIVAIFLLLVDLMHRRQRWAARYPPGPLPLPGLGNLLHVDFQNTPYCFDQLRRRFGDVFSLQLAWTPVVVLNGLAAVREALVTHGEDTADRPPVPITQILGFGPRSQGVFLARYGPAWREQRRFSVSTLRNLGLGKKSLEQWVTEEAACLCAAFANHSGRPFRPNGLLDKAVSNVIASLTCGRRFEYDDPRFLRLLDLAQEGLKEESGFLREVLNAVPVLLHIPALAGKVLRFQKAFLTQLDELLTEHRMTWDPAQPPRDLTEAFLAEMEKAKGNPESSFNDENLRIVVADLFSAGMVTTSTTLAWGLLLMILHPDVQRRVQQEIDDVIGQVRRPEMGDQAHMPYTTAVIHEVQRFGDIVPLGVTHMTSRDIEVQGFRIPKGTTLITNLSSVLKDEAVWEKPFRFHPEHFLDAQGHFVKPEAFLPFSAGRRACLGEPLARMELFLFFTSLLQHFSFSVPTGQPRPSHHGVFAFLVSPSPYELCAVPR
Sequence of Cytochrome P450 2C9 (Homo sapiens) (P11712 whole entry, looked up): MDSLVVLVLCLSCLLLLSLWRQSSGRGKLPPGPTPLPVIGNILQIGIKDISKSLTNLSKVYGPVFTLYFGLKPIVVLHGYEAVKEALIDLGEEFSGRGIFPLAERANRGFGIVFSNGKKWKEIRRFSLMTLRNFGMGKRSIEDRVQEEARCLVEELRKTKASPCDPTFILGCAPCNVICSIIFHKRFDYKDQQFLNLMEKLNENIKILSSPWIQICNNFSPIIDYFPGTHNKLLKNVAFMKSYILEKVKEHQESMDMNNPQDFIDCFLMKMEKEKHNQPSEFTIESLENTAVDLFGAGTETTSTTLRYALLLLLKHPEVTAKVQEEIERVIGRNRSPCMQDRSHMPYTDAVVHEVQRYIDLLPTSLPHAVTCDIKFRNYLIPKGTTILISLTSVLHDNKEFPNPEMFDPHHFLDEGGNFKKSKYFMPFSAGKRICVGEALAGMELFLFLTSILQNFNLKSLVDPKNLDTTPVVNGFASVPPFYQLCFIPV
Sequence of 3',5'-cyclic-AMP phosphodiesterase 4B (Homo sapiens) (Q07343 whole entry, looked up): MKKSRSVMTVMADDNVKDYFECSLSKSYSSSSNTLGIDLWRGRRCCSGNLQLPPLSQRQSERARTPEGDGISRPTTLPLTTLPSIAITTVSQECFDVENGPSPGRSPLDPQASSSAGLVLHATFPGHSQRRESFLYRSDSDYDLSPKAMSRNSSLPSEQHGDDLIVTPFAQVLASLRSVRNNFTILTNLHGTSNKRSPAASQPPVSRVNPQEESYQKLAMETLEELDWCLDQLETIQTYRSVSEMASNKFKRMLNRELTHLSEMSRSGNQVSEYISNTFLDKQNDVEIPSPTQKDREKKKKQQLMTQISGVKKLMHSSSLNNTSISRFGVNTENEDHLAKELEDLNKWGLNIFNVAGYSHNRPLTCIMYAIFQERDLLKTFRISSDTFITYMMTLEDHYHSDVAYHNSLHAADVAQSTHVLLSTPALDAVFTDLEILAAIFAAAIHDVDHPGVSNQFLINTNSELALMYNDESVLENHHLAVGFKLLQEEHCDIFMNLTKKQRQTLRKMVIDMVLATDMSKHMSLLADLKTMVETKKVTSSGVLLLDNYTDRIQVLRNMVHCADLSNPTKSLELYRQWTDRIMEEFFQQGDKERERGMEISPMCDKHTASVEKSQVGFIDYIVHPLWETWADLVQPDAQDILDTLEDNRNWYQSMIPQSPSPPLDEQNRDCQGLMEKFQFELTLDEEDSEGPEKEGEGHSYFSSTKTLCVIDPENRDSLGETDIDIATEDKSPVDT
Sequence of Cytochrome P450 2C19 (Homo sapiens) (P33261 whole entry, looked up): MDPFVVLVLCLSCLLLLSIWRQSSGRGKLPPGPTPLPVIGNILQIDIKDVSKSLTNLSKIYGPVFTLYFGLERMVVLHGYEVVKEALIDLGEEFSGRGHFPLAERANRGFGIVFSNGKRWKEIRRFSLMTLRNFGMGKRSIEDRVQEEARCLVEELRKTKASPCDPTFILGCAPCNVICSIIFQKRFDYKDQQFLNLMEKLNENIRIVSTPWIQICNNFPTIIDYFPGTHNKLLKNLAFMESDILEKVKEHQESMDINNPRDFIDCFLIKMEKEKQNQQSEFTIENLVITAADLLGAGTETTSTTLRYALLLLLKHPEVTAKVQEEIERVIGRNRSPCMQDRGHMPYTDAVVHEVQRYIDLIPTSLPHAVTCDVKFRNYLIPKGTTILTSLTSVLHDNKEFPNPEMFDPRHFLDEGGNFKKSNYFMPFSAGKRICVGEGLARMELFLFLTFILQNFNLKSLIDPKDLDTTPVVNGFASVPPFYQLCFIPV

With `O=C(O)CCCC[C@@H]1SC[C@H]2NC(=O)N[C@@H]12`, the Potency entry in assay [1] is “inactive”. For the same molecule, in assay [2], the activity change, negative = inhibition was 6.17% (inactive). Further, the results for the max response in assay [2] (setting [12]) and in [2] (setting [13]) were 12.9% and 23.3%, respectively. Moreover, the molecule was called inactive in assay [3].
Take `CCC(C)C(=O)O[C@H]1C[C@@H](C)C=C2C=C[C@H](C)[C@H](CC[C@@H]3C[C@@H](O)CC(=O)O3)C21` (stereo partly specified): the activity change, negative = inhibition in assay [2] was -9.81% (inactive). Also, the max response in assay [2] (setting [12]) came to 22%; in assay [2] (setting [13]), 13.2%. Moreover, the call in [3] was inactive.
With `CCOC(=O)OC(C)OC(=O)C1N2C(=O)C(NC(=O)C(N)c3ccccc3)C2SC1(C)C` (stereo unspecified), the Potency result in assay [4], in assay [5] and in [6] was “inactive” in each case. Besides, the activity change, negative = inhibition in assay [2] was 6.11% (inactive). For the same molecule, the max response in [2] (setting [12]) amounted to 21.6%; in [2] (setting [13]), 29.1%.
With `N=c1ccn2c(n1)O[C@@H]1[C@H](O)[C@H](CO)O[C@@H]12`, in [1], the Potency entry was “inactive”. Further, the activity change, negative = inhibition in assay [2] is -7.95% (inactive). In addition, the values for the max response in [2] (setting [12]) and in assay [2] (setting [13]) were 4.02% and -4.27%, respectively. For the same molecule, the molecule was classed as inactive in assay [3].
Consider `CC1(C)OC2CC3C4CCC5=CC(=O)C=C[C@@]5(C)[C@]4(F)C(O)C[C@@]3(C)[C@]2(C(=O)CO)O1` (stereo partly specified), for which the Potency entry in [4], in assay [5] and in [6] was “inactive” throughout. Besides, the activity change, negative = inhibition in assay [2] was -5.31% (inactive). Besides, the max response was -0.616% in [2] (setting [12]) and -3.49% in [2] (setting [13]).
In the case of `O=C(O)CCC(=O)OC[C@@H](NC(=O)C(Cl)Cl)C(O)c1ccc([N+](=O)[O-])cc1` (stereo partly specified), the Potency result in assay [4], in assay [5] and in [6] was “inactive” in each case. Also, the activity change, negative = inhibition in [2] is 7.24% (inactive). The figures for the max response in assay [2] (setting [12]) and in assay [2] (setting [13]) were 16.6% and 25.2%, respectively.
`NCCC(=O)N[C@@H](Cc1cnc[nH]1)C(=O)O`: the Potency entry in assay [7], in assay [9], in assay [1], in [10] and in [11] was “inactive” each time. The molecule was called inactive in assay [8] and in assay [3]. In addition, in [2], the activity change, negative = inhibition is -2.81% (inactive). For the same molecule, the figures for the max response in assay [2] (setting [12]) and in [2] (setting [13]) were -6.32% and -9.96%, respectively.
With `C[C@]12C=CC(=O)C=C1CCC1C2C(=O)C[C@]2(C)C1CC[C@]2(O)C(=O)CO` (stereo partly specified), the Potency entry in assay [4], in [5] and in [6] was “inactive” in each case. In assay [2], the activity change, negative = inhibition is 8.15% (inactive). Also, the results for the max response in [2] (setting [12]) and in assay [2] (setting [13]) were 19.1% and 31.9%, respectively.
For `C#C[C@]1(O)CCC2C3CCC4=CC(=O)CCC4C3CC[C@@]21C` (stereo partly specified), the Potency entry in assay [4], in [5] and in [6] was “inactive” in each case. In assay [2], the activity change, negative = inhibition was 3.02% (inactive). The max response was 2.28% in assay [2] (setting [12]) and 5.87% in [2] (setting [13]).
As to `CC(=O)OCC(=O)[C@@]1(O)CCC2C3CC[C@H]4CC(O)CC[C@@]4(C)C3C(=O)C[C@]21C` (stereo partly specified), the Potency result in assay [5] and in [6] was “inactive” each time. Besides, the activity change, negative = inhibition in assay [2] was 4.69% (inactive). The max response in assay [2] (setting [12]) was -0.527%; in assay [2] (setting [13]), 6.2%.
Consider `CC(C)CC(NC(=O)OCC1c2ccccc2-c2ccccc21)C(=O)O` (stereo unspecified), for which the Potency entry in [4], in assay [5] and in [6] was “inactive” in each case. Moreover, the activity change, negative = inhibition in assay [2] is 2.46% (inactive). For the same molecule, the max response in assay [2] (setting [12]) is 10.8%; in assay [2] (setting [13]), 14.5%.
In the case of `O=C(O)C1=CC(O)[C@@H](O)C(O)C1` (stereo partly specified), the Potency entry in assay [4], in [5] and in assay [6] was “inactive” each time. Further, the activity change, negative = inhibition in assay [2] was 3.18% (inactive). The values for the max response in assay [2] (setting [12]) and in [2] (setting [13]) were 15.5% and 22.2%, respectively.

The values above are taken from PubChem BioAssay (NCATS).
